Source: PubChem
This is one part of a sample in which hits are shown more often than they occur.
TTR transcr act – increases transthyretin transcription; SH-SY5Y TTR promoter Gaussia luciferase, luminescence; 100% = recombinant luciferase protein wells; activation, % at 16.7 µM; 92,000 tested, 1.3% active; AID 1117267;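 active = activation above the mean of all tested compounds plus 3 SD, cut at about 9.5% in these data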;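 note: cells exposed to compounds for one day before reading; 0% = median of all test compound wells on the plate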
TTR inh HuH7 – decreases TTR transcription in HuH7 cells in activator counter-screen. AID 1117279. 1,100 tested, 4% active. shares compounds with TTR transcr act. inhibition, % at 16.7 µM. HuH7 TTR promoter-Gaussia luciferase reporter, luminescence;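 active = average inhibition above the solvent-only control wells' mean plus 3 SD, cut at about 15% in these data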;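 note: 0% = cells with DMSO only and 100% = cells with inhibitor control FD; inhibitors lower well luminescence so higher value means more inhibition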
TTR act confirm – confirmation of human transthyretin transcription activators; shares compounds with TTR transcr act; SHSY5Y TTR promoter Gaussia luciferase, luminescence; 100% = purified Lucia enzyme wells, no cells; activation, % at 16.7 µM; 1,100 tested, under 10 active; AID 1117280;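 active = mean activation above a set limit taken from the earlier primary screen, cut at about 11% in these data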;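 note: 0% = DMSO-treated cells and 100% = recombinant Lucia luciferase without cells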
Active calls of the source: *; ! = not active in a repeat.

SMILES	TTR transcr act	others
O=C(NNC(=O)c1ccco1)c1ccc(NS(=O)(=O)c2cccs2)cc1	13.8*	TTR inh HuH7=-8.2;TTR act confirm=0.4
COC(=O)[C@]12C[C@H](CC(=O)NCc3ccc(C)o3)C(=O)N(Cc3cccc4ccccc34)C1=C[C@H](C1CCCC1)O[C@@H]2C	3.4
C[C@@H]1CN([C@@H](C)CO)S(=O)(=O)c2ccc(Br)cc2O[C@H]1CN(C)C(=O)c1cccc(F)c1	-0.3
COc1ccc(-c2[nH]nc3oc(=O)cc(C)c23)cc1	16.1*	TTR inh HuH7=-17.5;TTR act confirm=-0.6
COC(=O)CNC(=O)C1CCN(S(=O)(=O)c2cccc3nsnc23)CC1	-0.6
C[C@H](NC(=O)c1nc[nH]c1C(=O)N[C@@H](Cc1ccccc1)C(=O)OC(C)(C)C)C(=O)OCc1ccccc1	-0.8
O=C(Nc1ccccc1)c1sc(Cl)nc1-c1ccccc1	0.2
CCOC(=O)C1(C)CCN1C(=O)c1cccc(C#N)c1 (centres undefined)	-0.3
CCc1ccccc1NC(=O)c1ccc(OCc2c(C)noc2C)cc1	48.9*	TTR inh HuH7=-12.0;TTR act confirm=0.5
CCCOc1ccc(Oc2nc(-c3ccncc3)nc3ccccc23)cc1	0.2
CC(C)C[C@H]1CNC(=S)N1CC1CCCN1C[C@H](CC(C)C)N1C[C@H](Cc2ccc(O)cc2)N(CC2CCCCC2)C1=S (some centres undefined)	-1.9
COc1ccc2[nH]c(=O)c(CN(C(=O)c3cccnc3)c3ccccc3C)cc2c1	0.1
Cn1ccc2c(-c3ccc(C(=O)O)cc3)cc3c(c21)C1CCC3C1 (centres undefined)	11.8*	TTR inh HuH7=-12.5;TTR act confirm=-0.1
COc1ccc(-c2nc(C)c(C(C)=O)n2O)cc1	-0.5
COc1cccc(OCc2cc(C(=O)N3CCN(C4CCCC4)CC3)no2)c1	0.8
CCCOc1ccc(-c2nc(CSCC(=O)NC3CC3)c(C)o2)cc1	-0.6
CSc1ncccc1C(=O)OCC(=O)NCc1cccs1	2.4
Cc1ccccc1OCC(=O)Nc1ccc(N2CCN(C)CC2)c(Cl)c1	-1.0
CCOC(=O)C1CCCN(Cc2cc(OC)c(O)c(OC)c2)C1 (centres undefined)	25.0*	TTR inh HuH7=-10.9;TTR act confirm=0.2
Cc1csc(=O)n1CC(=O)OCC(=O)Nc1ccc(F)c(F)c1	0.6
CCCCC(=O)Nc1ccc(Br)cn1	0.9
O=C1c2ccc(Cl)cc2S(=O)(=O)c2cccc(C(=O)N3CCN(c4ccc(Cl)cn4)CC3)c21	2.7
CC(=O)NC1(C(F)(F)F)C(=O)N(Cc2ccccc2)C2=C1C(=O)CC(C)(C)C2 (centres undefined)	-1.2
COCCn1cnc2c1c(=O)n(CC(=O)Nc1cc(C)on1)c(=O)n2Cc1ccccc1	15.6*	TTR inh HuH7=-15.3;TTR act confirm=0.1
O=C(Cc1ccccc1[N+](=O)[O-])NCC(O)c1ccc2c(c1)OCO2 (centres undefined)	-1.1
SMILES	TTR transcr act	others
COc1cccc(NC(=O)CN(C)C(=O)c2c(-c3c(F)cccc3Cl)noc2C)c1	1.3
Cc1ccc(NC(=O)c2ncn(CCCN3CCN(Cc4cccc5ccccc45)CC3)n2)cc1C	-0.9
CCN(CC)CCOCCOc1ccccc1F	-0.6
NC(=O)c1sc2nc3c(c(-c4ccco4)c2c1N)CCC3	0.0
COC(=O)c1c(C)[nH]c(C(=O)CSc2ccc(Cl)cc2)c1C	1.0
O=C(Nc1ccn(Cc2ccccc2F)n1)c1ccc(COc2cc(Cl)ccc2Cl)o1	5.6
O=S(=O)(Nc1nc(SCc2ccc(Cl)cc2)n[nH]1)c1ccccc1	1.5
CCN(CC)c1ccc(/C=N/NC(=O)c2ccc([N+](=O)[O-])cc2)cc1	0.0
CCOC(=O)c1cnn2c(C)cc(-c3ccc(F)cc3)nc12	-0.3
COc1ccccc1C(=O)Nc1ccnn1C1CCN(Cc2ncc[nH]2)CC1	-0.2
Nc1ncnc2c1ncn2[C@H]1C[C@H](O)[C@@H](CO)O1	8.9
CC(=O)O[C@H](COc1c2ccoc2cc2oc(=O)ccc12)C(C)(C)O	-0.8
CCOC(=O)c1cnn(-c2ccccc2)c1NC(=O)CCl	-1.1
Cc1ccc(C(=O)C2CCOC(C)(C)C2)cc1 (centres undefined)	0.7
CCN(CC)C(=O)CSc1ncnc2sc(-c3ccccc3)cc12	-4.3
CCC[C@H]1[C@@H](NC(=O)c2cccc(C)c2)CC[C@@]23CCCN2C(=O)CCC[C@@H]13	-1.5
C#CCOCCOCCOCCNc1nc(N2CCN(C(=O)[C@H](CCCN=C(N)N)n3cc(C(N)[C@@H](C)CC)nn3)CC2)nc(N2CCN(C(=O)[C@H](CCCCN)n3cc([C@@H](N)CC(N)=O)nn3)CC2)n1 (some centres undefined)	-1.6
Cc1ccc(Cc2c(-c3ccccc3)nc3ccc(Br)cn23)cc1	1.3
Cn1c(SCC(=O)N2CCCCCC2)nnc1-c1ccco1	1.5
NC(=O)[C@@H]1CCCN1C(=O)c1cc(COc2ccc3c(c2)CCCC3)on1	10.5*	TTR inh HuH7=-7.9;TTR act confirm=-0.5
O=C(CSc1cccc[n+]1[O-])Nc1ccc(Cl)cc1F	11.1*	TTR inh HuH7=-10.0;TTR act confirm=0.5
COc1ccc(-c2cc(=O)c3c(OC)c(OC)c(OC)c(OC)c3o2)cc1	-2.6
CC(C)NC(=S)NC(=O)/C=C/c1cccc2ccccc12	16.8*	TTR inh HuH7=-4.3;TTR act confirm=-1.1
COc1ccc(NC(=S)Nc2ccc(S(=O)(=O)N3CCCCC3)cc2)cc1	12.1*	TTR inh HuH7=12.4;TTR act confirm=-0.1
Cc1cc(NC(=O)C(C)SCC(=O)OC(C)C(=O)Nc2ccc(F)cc2Cl)no1 (centres undefined)	11.6*	TTR inh HuH7=-8.6;TTR act confirm=0.5
SMILES	TTR transcr act	others
CCC[C@H]1[C@@H](OC(=O)NCc2cccc(C(F)(F)F)c2)CC[C@@]23CCCN2C(=O)CCC[C@@H]13	1.0
C/C(=N\NC(=O)c1ccccn1)c1ccc(Cl)cc1	-1.6
Cc1ccc(N(C(C)C(=O)O)S(=O)(=O)c2c(C)[nH]c(=O)[nH]c2=O)cc1 (centres undefined)	10.2*	TTR inh HuH7=-13.1;TTR act confirm=0.1
COc1ccc2c(c1)NC(c1ccc(N(C)C)cc1)c1cccn1-2 (centres undefined)	-2.7
O=C(NCCc1ccccc1)OCc1cn(Cc2ccccc2F)nn1	20.1*	TTR inh HuH7=-1.6;TTR act confirm=-0.2
C[C@H]1CN([C@@H](C)CO)C(=O)CCCn2nncc2CO[C@H]1CN(C)S(=O)(=O)c1ccc2ccccc2c1	-1.4
COc1ccc(/C=C/C(=O)C2CC2)cc1Cn1nc(C)c([N+](=O)[O-])c1C	-0.8
COC(=O)c1ccc(NC(=O)CSc2nnc(C)n2-c2ccccc2)cc1	-0.4
CC(C)=CCC[C@H](C)C[C@@H]1Cc2[nH][nH]c(=O)c2[C@H](c2ccc(F)cc2)O1	1.2
Cc1ccc(CC(=O)OCC(=O)NC2CCCC(C)C2C)cc1C (centres undefined)	-1.5
CC(C)C(NC(=O)c1ccc(F)cc1)C(=O)OCC(=O)N1CC(=O)Nc2ccccc21 (centres undefined)	-0.5
CCC(C)(C)n1nnnc1C(c1cc2cccc(C)c2[nH]c1=O)N1CCN(C(=O)c2ccco2)CC1 (centres undefined)	0.8
Cn1cnnc1SCc1ccccc1	18.2*	TTR inh HuH7=-10.7;TTR act confirm=-0.4
COc1ccc(NC(=O)Cn2c(=O)n(CC3CCCO3)c(=O)c3cc(OC)c(OC)cc32)c(OC)c1 (centres undefined)	-0.4
CN1CCc2c(sc3nc(SCC(=O)N4CCCCC4)n(-c4ccccc4)c(=O)c23)C1	8.0
CC(c1ccccc1)C(OC(=O)c1cccc([N+](=O)[O-])c1C(=O)O)c1ccccc1 (centres undefined)	2.0
CC1=C([N+](=O)[O-])C(c2ccccc2C(F)(F)F)NC(=O)N1C (centres undefined)	0.9
